HCV inhibitor = blocks hepatitis C virus | Huh7.5.1 HCVcc-Cre infection, luciferase reporter, 44 h | Potency, µM (titrated, usually from 41.8 µM), for the others: at the highest dose activity change, negative = inhibition, most hits filed as inhibitors | 3.4% of 340,000 active | AID 651820; active = well fitted inhibition curve with a large enough effect; inconclusive = small, poorly fitted or top-dose-only effect, or another doubt; inactive = no such curve, though single readings can be large or run the other way; note: potency is the fitted concentration of half-maximal effect
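Antiviral activity was scored by luciferase reporter output from cells infected with HCVcc-Cre (~0.5 moi) in presence of compound, 44 h infection period, cells seeded 1,000/well 4 h prior.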
MARV entry inh = blocks Marburg virus binding to or entry into cells; Marburg virus pseudotyped entry inhibition, cell reporter; Potency, µM (highest dose often 37.8 µM), for inactives: at the top dose activity change, negative = inhibition, actives largely listed as inhibitors; 1.8% of 300,000 active; calls by dose curve; tested in HEK293 cells; note: potency is the fitted concentration of half-maximal effect
Vaccinia Venus = vaccinia inhibition (Venus reporter); Potency, µM (top dose mostly 36.5 µM), without a hit: at the top dose activity change, negative = inhibition, most hits filed as inhibitors; AID 720580; Vaccinia virus Venus reporter expression, fluorescence; 0.46% of 330,000 active; calls by dose curve; tested in A549 cells; note: potency is the fitted concentration of half-maximal effect; nearly all actives have a fitted effect of over 30% in size
HCMV inh = inhibitors of human cytomegalovirus. HFF cells, HCMV-luciferase reporter, 72 h; active compounds read low. activity change, negative = inhibition, % at 57.5 µM. 4.5% of 410,000 active; in the data active = activity change below about -60%; inconclusive = no clear call, values can overlap the other calls; inactive = above about -39%
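Compounds were evaluated in HFFs infected with an HCMV luciferase reporter virus (MOI 1 PFU/cell). Luciferase in lysates collected 72 h post infection served as the replication measure.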
Vaccinia mCherry = inhibitors of vaccinia virus infection (mCherry reporter signal). 0.63% of 310,000 active. Vaccinia virus mCherry reporter infection, fluorescence. Potency, µM (top dose mostly 36.5 µM), inactives show at the top dose activity change, negative = inhibition, actives largely listed as inhibitors. AID 720579; calls by dose curve; tested in A549 cells; note: potency is the fitted concentration of half-maximal effect; nearly all actives have a fitted effect of over 35% in size
Lassa entry inh = blocks Lassa virus binding to or entry into cells; Lassa virus pseudotype entry inhibition, cell reporter; Potency, µM (series often up to 37.9 µM), inactives show top-dose activity change, negative = inhibition, most hits filed as inhibitors; 1.2% of 300,000 active; AID 540256; calls by dose curve; tested in HEK293 cells; note: potency is the fitted concentration of half-maximal effect; nearly all actives have a fitted effect of over 50% in size
* marks the source's active call; other numbers are inactive results; i = inactive; ? = inconclusive; . = no result given; + = active, no number; [ ] = another dose, or the depositor's remark. Compounds with a hit are over-represented: about 7.8% of the library has one in this group of screens. % is set by controls: 0 for no effect and ±100 for the full control effect.

SMILES	HCV inhibitor	MARV entry inh	Vaccinia Venus	HCMV inh	Vaccinia mCherry	Lassa entry inh
CCOc1ccc(CCNC(=O)Cn2c(-c3nonc3N)nc3ccccc32)cc1OCC	14µM*	-11%	5%	-32	6%	-7%
COc1cc2c(cc1OC)C(C)N(C(=O)c1c(C)noc1C)CC2 (stereo not given)	-6%	.	.	?	.	.
CCC(=O)Nc1sc2c(c1C(=O)Nc1ccc(Br)cc1)CCCCC2	.	.	-21%	23	-11%	1%[46.1 µM]
C[C@@H]1CC[C@H]2C(=O)N(CC3CCCCC3)C[C@H](O)CN2[C@@H]1c1ccc(Br)cc1	.	0%[14.2 µM]	.	.	.	.
COc1ccc(CC(=O)Nc2nc(C(C)(C)C)cs2)cc1	10µM*	?	-29%	?	?	4.5µM*
S=c1[nH]nc(COc2ccccc2)n1Cc1ccccc1	9%	?	-12%	-38	-14%	1%
CC1CC(C)CN(C(C)C(=O)Nc2cc(S(=O)(=O)N3CCCCC3)ccc2Cl)C1 (stereo not given)	14%	-11%[46.1 µM]	-17%	-9	i	?
COc1cc(OC)c(C2Oc3nc(SC)nnc3-c3ccccc3N2C(C)=O)cc1OC (stereo not given)	-1%	5%	11%	12	7%	.
Cc1ccc[n+](CC(=O)c2cc3ccccc3oc2=O)c1	10%	7%	-19%	2	i	12%
CCOc1ccc(C(C)=O)cc1CSC(=N)N	-30%	?	-3%	47	-3%	-6%[46.1 µM]
Cc1ccc(N(C[C@@H](O)CN(C)C)S(=O)(=O)c2ccccc2)cc1	.	1%	.	.	.	.
COc1ccccc1C(CNC(=O)C(CCSC)NC(=O)c1ccccc1Cl)N1CCCC1 (stereo not given)	13%	2.8µM*	-11%	10	-17%	6%
Cc1ccc(-c2nnc(SCC(=O)N/N=C/c3c(C)nn(-c4ccccc4)c3C)n2-c2ccc(C)cc2)cc1	-3%	?	-1%	-39	37%	7.1µM*
CC(=O)N1c2ccc(S(=O)(=O)NCC3CCC(C(=O)Nc4ccc(C)cn4)CC3)cc2CC1C (stereo not given)	?	?	-16%	-62*	-24%	?
CCO[C@H]1OC(C(=O)NCc2nc3ccccc3[nH]2)=C[C@@H](C)[C@@H]1CCCO	?	.	-3%	-62*	i	.
CCC(Oc1ccccc1)C(=O)Nc1nnc(S(=O)(=O)N2CCCCC2)s1 (stereo not given)	17%	.	.	-19	.	.
COc1ccc(Cl)cc1NC(=O)C1CCN(c2ncnc3c2nc2n3CCCCC2)CC1	.	.	-10%	5	i	8%[46.1 µM]
O=c1c2ccccc2nc2n1CCCCC2	5%	16%	-14%	-24	i	-10%
CC(=O)N1CC(C)Sc2ccc(S(=O)(=O)NCCc3ccccc3)cc21 (stereo not given)	?	.	.	+	.	.
O=C(Nc1cccc(S(=O)(=O)N2CCCCCC2)c1)c1cncc(Br)c1	11µM*	?	-20%	-22	?	?
CCCCCc1c(-c2cccc(OC)c2)ncn1CCc1ccccc1OC	.	.	-23%	-95*	-22%	.
COc1ccccc1N(C)S(=O)(=O)c1ccc(C(=O)Nc2cc(F)ccc2C)cc1	6.3µM*	9%[46.1 µM]	-12%	0	-3%	?
CCCN(CCC)c1cc(C)nc2nc(-c3ccc(C(C)(C)C)cc3)nn12	.	1%[46.1 µM]	-7%	-8	-4%	16%[46.1 µM]
O=C(Nc1ccc([N+](=O)[O-])cc1Cl)c1cc(Br)ccc1O	.	.	0.79µM*	.	3.5µM*	.
O=C(c1ccoc1)N1CCN(c2cc(-c3ccccc3)nc3cc(-c4ccccc4)nn23)CC1	.	.	?	-98*	?	.
SMILES	HCV inhibitor	MARV entry inh	Vaccinia Venus	HCMV inh	Vaccinia mCherry	Lassa entry inh
CC(=O)Nc1ccc(S(=O)(=O)NCC(=O)OCC(=O)c2cc(C)n(-c3ccc4c(c3)OCO4)c2C)cc1	7%	?	-4%	12	-9%	-4%
Cc1ccc(-c2nnc(SCC(=O)N/N=C/c3c(C)nn(-c4ccccc4)c3C)n2-c2ccccc2)cc1	11µM*	?	-7%	-27	-4%	?
Cc1nc(Nc2ccc(Cl)c(Cl)c2)sc1C(=O)Nc1ccccc1	8.9µM*	?	.	-89*	.	?
COCCCN1C(=O)c2[nH]nc(-c3ccccc3O)c2C1c1ccc(OCc2ccccc2)cc1 (stereo not given)	.	?	-9%[7.34 µM]	-96*	-11%[7.34 µM]	?
Cc1c(Cl)cccc1NC(=O)Cn1c(=O)cc(C)c2c(C)nn(-c3cccc(F)c3)c21	.	.	-1%	-6	-4%	12%[46.1 µM]
Oc1ccccc1N=Nc1ccccc1O	0.89µM*	.	?	-99*	?	.
CN(C)/C=N/c1ncc(C(=O)c2ccc(-c3ccccc3)cc2)s1	11µM*	?	-28%	?	-25%	?
Cc1nc2ccccc2c2oc(C(=O)N3CC(C)CC(C)C3)cc12 (stereo not given)	15%	.	.	-37	.	.
CS(=O)(=O)c1ccccc1C(=O)Nc1ccc(-c2nc3ccccc3[nH]2)cc1	-6%	.	.	37	.	.
CC(CCC(=O)OC[C@H]1O[C@H](C#Cc2ccccc2)C=C[C@H]1Oc1ccc(C)cc1)=NO[C@H](C)c1cn([C@H](CO)Cc2ccccc2)nn1	.	?	.	.	.	-6%[14.3 µM]
O=C(COc1ccccc1)Nc1ccc(OC(F)(F)C(F)F)c(NC(=O)COc2ccccc2)c1	?	?	.	58	.	?
COc1cc(/C=N/O)ccc1OCc1ccc(C(=O)O)cc1	27%	0.1µM*	0%	59	-7%	?
CNC(=S)N(CCc1c(C)[nH]c2ccc(C)cc12)Cc1cccs1	10µM*	.	.	27	.	.
CCC(Sc1nc2ncccc2[nH]1)C(=O)Nc1ccccc1F (stereo not given)	.	.	2%	8	-1%	16%[46.1 µM]
Cc1ccc(NC(=O)c2ccc(NC(=O)c3ccccc3)cc2)cc1C	.	?	10µM*	?	?	?
Cc1nc2ccc(C(=O)N3c4ccccc4N=C(c4ccc(C(F)(F)F)cc4)C3C(=O)NC(C)(C)C)cc2[nH]1 (stereo not given)	.	.	-11%	-25	-11%	.
CSc1ccc(C(=O)C2CCCN(C(=O)CCc3c(C)nn(C)c3C)C2)cc1 (stereo not given)	?	?	-26%	-63*	-10%	?
O=C(CSc1nc(-c2ccccc2)nn1C(=O)c1ccccc1)Nc1cccc([N+](=O)[O-])c1	25µM*	-2%	.	50	.	?
COc1ccc(Cl)cc1NC(=O)CNC(c1ccccc1)c1ccccc1	?	?	-17%	17	-19%	2.5µM*
COc1ccc(/C=C/c2ccc3ccccc3n2)c(OC)c1	.	.	-14%	.	-19%	.
CCOc1cc(CNCCCN2CCOCC2)cc(Cl)c1OCC(=O)NC(C)(C)C	11µM*	?	-6%	1	-6%	?

Source: PubChem
